Measurements reported in PubChem BioAssay AID1259418 (Broad Institute, 2018).
In all, about 3,400 compounds went through this assay and about 840 (25%) were called active. Another 11% or so got no clear call; they are omitted.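 The calls were made as follows: active = fitted half-maximal concentration of signal decrease at or below twice the sample's top tested concentration; inconclusive = flat curve between -70 and -30 percent, or poor fit; inactive = flat within 30 percent, signal rise, or potency above limit.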 Not all results are given here. Entries with a potency or affinity are not part of this list.

test: inhibitors of Toxoplasma growth in IFN-γ-primed HeLa – cell-based, ME49Luc, luciferase, 72 h, dose response (AID 1259418); conditions: T. gondii ME49Luc in IFN-y HeLa, hits give low values, -100% = high-dose IFN-γ control wells; at 19.5 µM unless noted

Compound | max activity
Cc1nc(CCNC(=O)[C@H]2CCCN2S(=O)(=O)c2cccs2)cs1 | 7.39% [at 0.16 µM] (inactive)
O=C(NCCCN1CCC(N2CCCCC2)CC1)c1nnc2ccc(-c3ccccc3)nn12 | 16.2% [at 0.16 µM] (inactive)
Cc1cccc(C(=O)N2CCC3(CC2)Nc2ccc(C)c(C)c2-n2cccc23)c1 | 11.2% [at 0.68 µM] (inactive)
Cc1oc(-c2ccccc2)nc1Cn1nnc(-c2nc(-c3ccc4c(c3)OCO4)no2)c1C | 8.48% [at 10 µM] (inactive)
COc1ccc(-c2nc(NCC3CCN(Cc4cccc(Cl)c4)CC3)c3ccccc3n2)cc1 | -31.6% [at 10 µM] (inactive)
O=S(=O)(Cc1ccccc1)N1CC2CN(Cc3cccc(Cl)c3)CC2C1 (stereo not given) | 9.94% (inactive)
COc1ccc(-c2nc(NCC3CCN(Cc4cccc(C)c4)CC3)c3ccccc3n2)cc1 | -18.6% [at 2.6 µM] (inactive)
COc1cccc(CN2CCc3nc(SCc4nc(-c5ccccc5)oc4C)[nH]c(=O)c3C2)c1 | 24.2% [at 2.6 µM] (inactive)
COc1cccc(CNC(=O)N2CCc3nc(-c4ccccc4)sc3C2)c1 | -15% [at 5 µM] (inactive)
COCCC(=O)c1cc2c(s1)CCN2Cc1cccnc1 | 26.4% (inactive)
Cc1ccccc1S(=O)(=O)N1CCCCN2[C@H](CO)[C@H](c3ccc(C#CCN(C)C)cc3)[C@@H]2C1 | -17.9% (inactive)
Cc1ccccc1S(=O)(=O)N1CCCCN2[C@H](CO)[C@H](c3ccc(C#CCN(C)C)cc3)[C@H]2C1 | 23.7% (inactive)
Cc1cccc(N2CCN(c3nc(-c4ccc(Cl)cc4)nc4ccccc34)CC2)c1C | 10.6% (inactive)
c1cc(-c2nccn2CCn2ccnc2)ccn1 | 11.4% (inactive)
COc1cccc(CNc2nc(-c3ccc(Cl)cc3)nc3ccccc23)c1 | -22% [at 1.35 µM] (inactive)
O=S(=O)(c1cccc(F)c1)N1CC[C@@H]2[C@H]1c1cc(Br)ccc1N[C@@H]2CO | 35.2% [at 10 µM] (inactive)
OC[C@@H]1Nc2ccc(-c3cccc(F)c3)cc2[C@H]2[C@@H]1CCN2Cc1ccc(F)cc1 | 42.2% [at 10 µM] (inactive)
Cc1ccc(-c2csc(-c3cccn3CC(=O)N3CCC4(CC3)OCCO4)n2)cc1 | 11.8% [at 5 µM] (inactive)
Cc1oc(-c2ccccc2)nc1Cn1nnc(-c2nc(-c3ccc(F)c(Cl)c3)no2)c1C | -12.6% [at 1.35 µM] (inactive)
O=C(COc1ccccc1)N1CCC2(CC1)Nc1cc(F)ccc1-n1cccc12 | 10.6% [at 5 µM] (inactive)
